Shiga toxin inh: A qHTS for Small Molecule Inhibitors of Shiga Toxin; inhibition, % at 38.7 µM; Vero cells, Shiga toxin protein synthesis inhibition reporter; actives 9.2% (n = 290,000); in the data active = inhibition mostly above about 28%, no sharp cut-off; inactive = mostly below about 43%; also: 0% is about no effect
Pf growth 96h: Primary qHTS for delayed death inhibitors of the malarial parasite plastid, 96 hour incubation; P. falciparum luciferase reporter growth, 96 h; Potency, µM (titrated, usually from 28.7 µM), for inactives: at the top dose activity change, negative = inhibition, hits mostly inhibitors; actives 6.9% (n = 320,000); AID 504834, 2011; also: potency is read from the fitted curve at half-maximal effect; % is scaled to controls: 0 for no effect and ±100 for the full control effect
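Compounds incubated with erythrocytes infected by luciferase-expressing P. falciparum (2% hematocrit, 0.05% parasitemia final) for 96 hours, 37 C in 5% CO2. Growth inhibition scored as decreased luciferase luminescence.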
Pf growth 48h: Primary qHTS for delayed death inhibitors of the malarial parasite plastid, 48 hour incubation. P. falciparum luciferase growth in erythrocytes, 48 h. Potency, µM (titrated, usually from 28.7 µM), for inactives: at the top dose activity change, negative = inhibition, hits mostly inhibitors. actives 5.9% (n = 310,000). AID 504832, 2011; also: potency is read from the fitted curve at half-maximal effect; % is scaled to controls: 0 for no effect and ±100 for the full control effect
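Compounds are pin-transferred into medium, infected erythrocytes (2% hematocrit, 0.1% parasitemia final) are added, and plates sit one parasite generation at 37 C in 5% CO2. Detection reagent is then added and luminescence measured.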
NS1 function inh: qHTS Assay for Inhibitors of Influenza NS1 Protein Function. actives 0.4% (n = 270,000). AID 2326, 2010. Potency, µM (titrated, usually from 46.1 µM), without a hit: at the top dose activity, positive = more growth; calls by dose curve; also: potency is read from the fitted curve at half-maximal effect; actives are rising curves; nearly all actives have a fitted effect of over 50% in size
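S. cerevisiae expressing influenza A NS1, grown in glucose, washed, then diluted 1:100 into pH 6.0 -URA galactose medium with 23 nl compound. Growth recovery read as OD600; NS1-free strain serves as control.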
Giardia FBPA inh: qHTS Assay for Inhibitors of Fructose-1,6-bisphosphate Aldolase from Giardia Lamblia; A8B2U2; purified Giardia FBPA; Potency, µM (doses to about 59.6 µM), inactives show top-dose activity, negative = inhibition, hits mostly inhibitors; actives 0.71% (n = 290,000); AID 2451, 2010; also: potency is read from the fitted curve at half-maximal effect; % is scaled to controls: 0 for no effect and ±100 for the full control effect; nearly all actives have a fitted effect of over 55% in size
Target sequence (A8B2U2 whole entry, looked up): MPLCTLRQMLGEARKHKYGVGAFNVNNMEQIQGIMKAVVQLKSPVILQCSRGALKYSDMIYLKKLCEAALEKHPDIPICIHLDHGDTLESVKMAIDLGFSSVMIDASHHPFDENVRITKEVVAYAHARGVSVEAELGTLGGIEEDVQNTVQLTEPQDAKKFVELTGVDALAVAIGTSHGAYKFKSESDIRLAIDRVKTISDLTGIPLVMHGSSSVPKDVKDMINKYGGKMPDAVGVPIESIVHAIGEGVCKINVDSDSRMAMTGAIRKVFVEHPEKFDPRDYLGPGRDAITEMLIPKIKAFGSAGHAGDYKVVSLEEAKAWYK
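Giardia FBPA (40 nM reagent) was preincubated 10 min at RT with compound (up to 57.5 uM final), then substrate plus GAPDH/TPI/NAD/arsenate coupling system with diaphorase/resazurin was added; resorufin fluorescence (525/598 nm) was read after 20 min.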
Cycloheximide cs: Cycloheximide Counterscreen for Small Molecule Inhibitors of Shiga Toxin | cell reporter, cycloheximide protein synthesis inhibition counterscreen | max response, % | actives 12% (n = 300,000) | AID 2314, 2010; in the data active = max response mostly above about 13%, no sharp cut-off; inactive = mostly below about 14%; also: read at 38.3 µM for the half of the compounds with a filed dose; 0% is about no effect
Numbers without * were called inactive; u = inconclusive; x = no result shown; ! = not active in a repeat; [ ] = remark or other dose. Rows were chosen to be rich in hits. Some 21% of all compounds tested hit in one or more screens of this group. Unless noted, calls follow the shape of the dose curve; as a rule, active = well fitted curve in the direction sought with a large enough effect; inconclusive = small, poorly fitted or top-dose-only effect, or another doubt; inactive = no such curve, though single readings can be large; an effect the other way counts as inactive or inconclusive.

SMILES | Shiga toxin inh | Pf growth 96h | Pf growth 48h | NS1 function inh | Giardia FBPA inh | Cycloheximide cs
COCCCn1cnc2oc3nc4ccccc4nc3c2c1=O | 98* | 79% | 113% | -16% | 0% | 37*
O=C(NCc1ccco1)c1ccc(-c2ccc(Cl)cc2)o1 | 78* | -14% | 7% | x | -8% | 37*
O=c1[nH]c2cc3c(cc2cc1C(c1nnnn1C1CCCCC1)N1CCSCC1)OCCO3 (configuration not stated) | 15 | 5% | 13µM* | -5% | -5% | 0
O=C1CNC(=S)N1CCOc1ccccc1 | -10 | 48% | 85% | 9% | 5% | 8
C[C@](N)(Cc1ccc(O)c(O)c1)C(=O)O | -7 | u | 22% | -10% | 18µM*! | -1
O=C(N/N=C/c1ccccc1C(=O)O)c1ccc(COc2cccc3cccnc23)cc1 | 7 | 19% | 37% | x | 8% | 21
O=C(O)c1ccc(NC(=O)c2cn(-c3ccccc3)nc2-c2ccc(Br)cc2)cc1 | -9 | 160%[5.75 µM] | -4% | -8% | -8% | -6
N=c1c2c(n(Cc3cccc(Cl)c3)c3c1CCC3)CCCC2 | 9 | -107% | 0.26µM* | -4% | 1% | -3
O=c1[nH]nc(Cc2ccc(-c3cccc(Cl)c3)o2)c2ccccc12 | -1 | 0% | u | -5% | -1% | -2
COc1cccc2sc(N(C)c3ccccc3)nc12 | 86 | -6% | x | -21% | -9% | 61*
Cc1cc(C)cc(N(CC(=O)NC(C)(C)C)C(=O)CCC(=O)Nc2ccccn2)c1 | -3 | 10µM* | -9% | 2% | 14% | -2
O=C(Nc1cn(-c2ccccc2)nc1-c1cccs1)c1ccco1 | 92* | 43% | 25% | -15% | 0% | 18*
O=c1ccc2cc(OC3OC(CO)C(O)C(O)C3O)c(O)cc2o1 (configuration not stated) | x | x | x | x | -2% | x
Cc1ccc(/C=N/NC(=O)c2csc3c2CCCC3)cc1 | 101* | 69% | 41% | -12% | -4% | 27*
O=C(CCc1ccccc1)N=C1SC2CS(=O)(=O)CC2N1c1ccccc1F (configuration not stated) | 16 | 47% | u | -2% | x | -1
CCOc1ccccc1NC(=O)c1sc2nc(C)nc(N3CCOCC3)c2c1C | -8 | -7% | u | -6% | 5% | -4
COc1ccc(CCNC(=O)c2ccc(Cl)c(S(=O)(=O)N3CCCC3)c2)cc1 | x | 6.6µM* | 12µM* | x | x | x
O=C(NCc1ccccc1Cl)C1CCN(S(=O)(=O)N2CCCCCC2)CC1 | -6 | u | -5% | -14% | 9% | -3
COc1ccc(N/C=C(\C(C)=O)c2ccc(OC)c(OC)c2)cc1OC | -22 | -41%[5.75 µM] | u | x | -9% | -1
Cc1cccc(C(=O)Nc2ccc3c(c2)nc(C)n3C)c1 | 41* | 424% | 202% | 2% | -13% | 39*
O=C(NCCCN1CCCC1=O)c1ccc(NS(=O)(=O)c2cccc([N+](=O)[O-])c2)cc1 | x | 4% | 0% | x | x | x
Cc1cc([N+](=O)[O-])nn1CCCC(=O)Nc1c(C)n(C)n(-c2ccccc2)c1=O | 10 | 10% | 24% | x | 2% | 6
CN(C)c1cc[n+](CC(O)C[n+]2ccc(N(C)C)cc2)cc1 | x | 4.7µM* | 9.3µM* | x | x | x
O=C(Cn1ncc(Cl)c(Cl)c1=O)c1ccc(Cl)cc1 | 32* | u | -29% | -13% | 4% | 21*
CC(=O)c1ccc(OCc2cc(C(=O)NC(C)c3cnn(C)c3)no2)cc1 (configuration not stated) | 94* | -27% | -28% | -10% | -4% | 37*
SMILES | Shiga toxin inh | Pf growth 96h | Pf growth 48h | NS1 function inh | Giardia FBPA inh | Cycloheximide cs
O=C(c1ccc(Br)cc1)N1CCCC1 | 9 | x | 21% | -6% | -1% | -3
O=S(=O)(c1ccc(S(=O)(=O)N(Cc2ccc(F)cc2)C2CCCC2)cc1)N1CCCC1 | -2 | x | 13µM* | -19% | -4% | -7
O=c1[nH]c(=O)n(-c2cc(Br)c(O)c(Br)c2)cc1Br | x | u | 2% | 2% | -9% | -3
CCOc1ncccc1C(=O)Nc1ccc(F)cc1 | -6 | -3% | 4% | -6% | 3% | -2
COc1ccc(N(C)S(=O)(=O)c2cccc(C(=O)NCc3ccc(C)cc3)c2)cc1 | x | 5.9µM* | -11% | x | x | x
CC1CCc2c(sc(NC(=O)c3nc4ncccn4n3)c2C#N)C1 (configuration not stated) | -7 | 307% | 101% | u | -1% | -1
Cc1nnsc1C(=O)NC1CCCc2c1cnn2-c1cc(F)cc(F)c1 (configuration not stated) | 11 | 50% | -8% | -4% | x | 8
CCOc1ccc(C(=O)OC2CCN(C)CC2)cc1 | 26 | 39% | 10% | 9% | -12% | 14*
CCCCN1C(=O)C2ON(c3ccccc3C)C(c3ccco3)C2C1=O (configuration not stated) | 6 | 85% | 13µM* | -64% | u | -1
Cc1cc(NC(=O)c2ccccc2)c(Cl)cc1N | -8 | 30% | -4% | -4% | 3% | -2
CC1=CCC2C(=O)N(c3cccc(C(=O)Nc4ccccc4Cl)c3)C(=O)C2C1 (configuration not stated) | 10 | -20% | -7% | -35% | 7% | 7
COc1ccc(NC(=O)NCCN2C(=O)C3C4C=CC(C4)C3C2=O)cc1 (configuration not stated) | 60* | 12µM* | 94% | 5% | 3% | 32*
COc1ccc(NC(=O)CN(C)C(=O)/C=C/c2cn(-c3ccccc3)nc2-c2ccc(C)cc2)cc1 | x | 13µM* | 9.3µM* | x | x | x
Cc1ccc(S(=O)(=O)NC2CC(C)(C)NC(C)(C)C2)cc1C | 2 | u | u | 8% | 6% | -2
O=[N+]([O-])c1ccc(N2CCCCC2)nc1N1CCCCC1 | 16 | 3.3µM* | 2.1µM* | -10% | 1% | 6
O=C(NCCCN1CCCC1=O)c1cccnc1 | -3 | x | 17% | 4% | 10% | -1
CN(CC(=O)NNC(=O)Cc1ccccc1F)S(=O)(=O)c1ccc(Cl)cc1 | x | 4% | 11% | x | x | x
Cc1sc2nc(CN3CCN(c4ccc(O)cc4)CC3)[nH]c(=O)c2c1C | 5 | 12µM* | u | 0% | u | 1
CC1(C)CCC(=O)N2CC[C@H]3C[C@H](OC(=O)Nc4ccccc4)C[C@@H]1[C@H]32 | 39* | 50% | 130% | -35% | 9% | 36*
NNc1nc(NCc2ccccc2)nc(N2CCOCC2)n1 | -10 | 125% | u | 17% | 9% | -2
COc1ncc2nc(-c3cccs3)c(=O)n(Cc3ccc(F)cc3)c2n1 | x | x | x | x | 1% | x
COc1nc(N(C)C)nc(N(C#N)CCOC(C)=O)n1 | -25 | -8% | -8% | -2% | 4% | 0

Screens: PubChem BioAssay, National Center for Advancing Translational Sciences (NCATS)
